Experimental data taken from PubChem BioAssay AID2284102 (EPA ToxCast).
Results filed as inconclusive are left out. Calls of active or inactive are those of the source. Rule for the calls: active = hit-call score of the fitted dose curve at least 0.9, where 1 is the maximum; inconclusive = response in the unintended direction; inactive = score below 0.9.

What follows are compounds tested against Tyrosine-protein kinase Lyn (Homo sapiens) (UniProt P07948) (assay: ERF_FR_ENZ_hLYN: Eurofins (ERF) Enzymatic Radiometric [Km ATP] KinaseProfiler LeadHunter Assay for human LYN Tyrosine Kinase).
Method: ERF_FR_ENZ_hLYN is a biochemical, single-readout assay that uses extracted gene-proteins in a cell-free assay. Measurements were taken 0.5 hour after chemical dosing in a 96-well plate. See LYN (B) Human TK Kinase Enzymatic HTRF Assay [Km ATP], Cerep.ERF_FR_ENZ_hLYN is an assay component calculated from the ERF_FR_ENZ_hLYN assay. It is designed to measure enzyme activity using a type of enzyme reporter as detected by fluorescence intensity with HTRF technology.Data from the assay component ERF_FR_ENZ_hLYN was analyzed at the assay endpoint, ERF_FR_ENZ_hLYN, in the positive analysis fitting direction relative to DMSO as the negative control and baseline of activity. Using a type of enzyme reporter, loss-of-signal activity can be used to understand changes in enzymatic activity as they relate to gene LYN. To generalize the intended target to other relatable targets, this assay endpoint is annotated to the kinase intended target family, where the subfamily is non-receptor tyrosine kinase.
Lyn (h) is incubated with 50 mM Tris pH 7.5, 0.1 mM EGTA, 0.1 mM Na3VO4, 0.1% […], 0.1 mg/mL poly(Glu, Tyr) 4:1, 10 mM MgAcetate and [gamma-33P]-ATP (specific activity and concentration as required). The reaction is initiated by the addition of the Mg/ATP mix. After incubation for 40 minutes at room temperature, the reaction is stopped by the addition of phosphoric acid to a concentration of 0.5%. An aliquot of the reaction is then spotted onto a filter and washed four times for 4 minutes in 0.425% phosphoric acid and once in methanol prior to drying and scintillation counting.Compound should be supplied in 100% DMSO.We require a stock solution at a concentration of at least 50x higher than the Final Assay Concentration of your cpd. A 10mM stock is also acceptable.When ordering fewer than 60 kinase assays, we need 120uL of 50x concentrated stock. For more than 60 assays, we need 420 uL of 50xcc stock. Please apply the conversion if you provide 10mM stock solution or compounds in powder form (pre-weighed is required) From 50 cpds supplied as solids, the TAT will be extended.

Tyrosine-protein kinase Lyn (Homo sapiens), sequence (P07948 whole entry, looked up): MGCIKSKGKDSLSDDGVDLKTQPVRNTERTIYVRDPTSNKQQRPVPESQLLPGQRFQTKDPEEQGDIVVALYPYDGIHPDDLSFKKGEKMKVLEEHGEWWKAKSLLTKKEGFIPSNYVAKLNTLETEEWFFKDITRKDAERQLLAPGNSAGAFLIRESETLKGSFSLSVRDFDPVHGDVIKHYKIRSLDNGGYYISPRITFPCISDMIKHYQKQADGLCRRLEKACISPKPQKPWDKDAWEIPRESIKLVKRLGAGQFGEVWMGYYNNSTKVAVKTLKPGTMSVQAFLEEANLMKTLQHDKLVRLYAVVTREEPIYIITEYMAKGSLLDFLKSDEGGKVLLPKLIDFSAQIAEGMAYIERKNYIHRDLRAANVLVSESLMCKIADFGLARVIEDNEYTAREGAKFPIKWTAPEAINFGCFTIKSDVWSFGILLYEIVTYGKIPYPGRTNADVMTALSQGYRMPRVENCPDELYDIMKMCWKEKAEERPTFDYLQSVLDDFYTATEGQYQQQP

AC50, active:
COc1cc(CCC(=O)CC(=O)CCc2ccc(O)c(OC)c2)ccc1O 2360 nM
COc1cc(/C=C/C(=O)CC(=O)/C=C/c2ccc(O)c(OC)c2)ccc1O 24.6 nM
O=C(/C=C/c1ccc(O)cc1)CC(=O)/C=C/c1ccc(O)cc1 2600 nM
